# Molecular target: POU1 (OCT1 POU domain);BOB1 (OBF1, OCA-B) (human;human, UniProt P14859;Q16633 260-458;1-256, |)
# Assay: EMSA-SELEX-seq; with BOB1 (ternary complex band); 20 mM Tris-HCl pH 7.6, 140 mM NaCl, 10% glycerol, 0.5 mM EDTA, 0.05% Triton X-100, 0.1 mg/mL BSA, 0.1 mg/mL poly(dI-dC), 5 mM DTT, room temperature, 20 min; high values mean tight binding
# Conditions: protein: recombinant;recombinant; copies: 1;1; dsDNA, one strand shown
# Summary of the method: (§1)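 Binding preference is reported as the percentage of sequenced 8-mers that match a motif pattern. Tagged POU-domain proteins were made in E. coli BL21, purified under denaturing conditions and renatured. A 30 ng portion was combined with 300 ng of a PCR-amplified double-stranded random 35-nt library, with or without 28 ng coactivator protein, in 20 μL Tris–HCl pH 7.6 binding buffer for 20 min at RT. Complex bands were excised from native 6% PAGE, eluted and PCR-amplified over four rounds before Illumina sequencing.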
row,Sequence,binding signal
1,ACCCAAAG,0.0203 % of ANNNNAAN 8-mers
2,ACGGCAAC,0.0152 % of ANNNNAAN 8-mers
3,AACTTAAT,0.0613 % of ANNNNAAN 8-mers
4,AGCTAAAT,0.0738 % of ANNNNAAN 8-mers
5,ATACCAAG,0.0238 % of ANNNNAAN 8-mers
6,AGCCAAAT,0.167 % of ANNNNAAN 8-mers
7,AACCTAAT,0.0386 % of ANNNNAAN 8-mers
8,AGGAAAAG,0.133 % of ANNNNAAN 8-mers
9,AGGCGAAC,0.0207 % of ANNNNAAN 8-mers
10,ATCAGAAA,0.0546 % of ANNNNAAN 8-mers
11,ATAGTAAC,0.023 % of ANNNNAAN 8-mers
12,AGGAGAAT,0.0624 % of ANNNNAAN 8-mers
13,ATGGTAAG,0.071 % of ANNNNAAN 8-mers
14,AGAATAAT,0.0948 % of ANNNNAAN 8-mers
15,AAGCGAAC,0.0176 % of ANNNNAAN 8-mers
16,ACTAGAAT,0.0589 % of ANNNNAAN 8-mers
17,AGTATAAA,0.0585 % of ANNNNAAN 8-mers
18,ATATGAAC,0.03 % of ANNNNAAN 8-mers
19,AGCAAAAT,0.107 % of ANNNNAAN 8-mers
20,ACTGTAAA,0.0406 % of ANNNNAAN 8-mers

row,Sequence,binding signal
1,ACCTAAAT,0.0386 % of ANNNNAAN 8-mers
2,AAGTCAAG,0.0367 % of ANNNNAAN 8-mers
3,ATCTGAAG,0.0359 % of ANNNNAAN 8-mers
4,ATGGGAAT,0.0995 % of ANNNNAAN 8-mers
5,ACGTGAAA,0.0386 % of ANNNNAAN 8-mers
6,AGATCAAC,0.0211 % of ANNNNAAN 8-mers
7,ATTTAAAT,0.709 % of ANNNNAAN 8-mers
8,AAGCGAAG,0.0238 % of ANNNNAAN 8-mers
9,ATCGCAAC,0.014 % of ANNNNAAN 8-mers
10,ACGCGAAT,0.0336 % of ANNNNAAN 8-mers
11,AATCTAAA,0.0726 % of ANNNNAAN 8-mers
12,ACAGAAAC,0.0269 % of ANNNNAAN 8-mers
13,ATCCCAAT,0.025 % of ANNNNAAN 8-mers
14,AGACTAAC,0.0156 % of ANNNNAAN 8-mers
15,AGCGGAAA,0.0324 % of ANNNNAAN 8-mers
16,ATCCCAAG,0.0246 % of ANNNNAAN 8-mers
17,ACATCAAA,0.0363 % of ANNNNAAN 8-mers
18,AGGCGAAA,0.0386 % of ANNNNAAN 8-mers
19,AACGAAAG,0.0328 % of ANNNNAAN 8-mers

# Molecular target: T1, POU2 (OCT2 POU domain);BOB1 (OBF1, OCA-B) (human;human, UniProt P09086;Q16633 175-386;1-256, |)
# T1 sequence 1: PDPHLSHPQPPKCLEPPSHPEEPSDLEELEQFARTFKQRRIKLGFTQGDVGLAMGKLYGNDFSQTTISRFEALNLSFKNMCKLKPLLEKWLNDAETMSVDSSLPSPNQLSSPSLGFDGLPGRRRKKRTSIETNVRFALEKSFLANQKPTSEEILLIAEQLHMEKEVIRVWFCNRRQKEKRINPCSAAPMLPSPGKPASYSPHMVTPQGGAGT
# T1 sequence 2: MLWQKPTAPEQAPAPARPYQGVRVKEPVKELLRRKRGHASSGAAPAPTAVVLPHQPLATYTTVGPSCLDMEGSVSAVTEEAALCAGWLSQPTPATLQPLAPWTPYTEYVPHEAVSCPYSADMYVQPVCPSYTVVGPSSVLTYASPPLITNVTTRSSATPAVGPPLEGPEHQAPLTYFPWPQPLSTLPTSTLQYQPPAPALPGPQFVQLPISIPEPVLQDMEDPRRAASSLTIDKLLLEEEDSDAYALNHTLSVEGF
# Assay: as above
# Conditions: protein: recombinant;recombinant; copies: 1;1; dsDNA, one strand shown
# Summary of the method: as §1
row,Sequence,binding signal
1,ACCCAAAG,0.0206 % of ANNNNAAN 8-mers
2,ACGGCAAC,0.0124 % of ANNNNAAN 8-mers
3,AACTTAAT,0.0677 % of ANNNNAAN 8-mers
4,AGCTAAAT,0.0479 % of ANNNNAAN 8-mers
5,ATACCAAG,0.0305 % of ANNNNAAN 8-mers
6,AGCCAAAT,0.0892 % of ANNNNAAN 8-mers
7,AACCTAAT,0.0438 % of ANNNNAAN 8-mers
8,AGGAAAAG,0.0702 % of ANNNNAAN 8-mers
9,AGGCGAAC,0.0305 % of ANNNNAAN 8-mers
10,ATCAGAAA,0.0438 % of ANNNNAAN 8-mers
11,ATAGTAAC,0.038 % of ANNNNAAN 8-mers
12,AGGAGAAT,0.0702 % of ANNNNAAN 8-mers
13,ATGGTAAG,0.09 % of ANNNNAAN 8-mers
14,AGAATAAT,0.122 % of ANNNNAAN 8-mers
15,AAGCGAAC,0.0231 % of ANNNNAAN 8-mers
16,ACTAGAAT,0.0438 % of ANNNNAAN 8-mers
17,AGTATAAA,0.0479 % of ANNNNAAN 8-mers
18,ATATGAAC,0.0528 % of ANNNNAAN 8-mers
19,AGCAAAAT,0.0759 % of ANNNNAAN 8-mers
20,ACTGTAAA,0.0388 % of ANNNNAAN 8-mers

row,Sequence,binding signal
1,ACCTAAAT,0.0421 % of ANNNNAAN 8-mers
2,AAGTCAAG,0.033 % of ANNNNAAN 8-mers
3,ATCTGAAG,0.0413 % of ANNNNAAN 8-mers
4,ATGGGAAT,0.116 % of ANNNNAAN 8-mers
5,ACGTGAAA,0.0297 % of ANNNNAAN 8-mers
6,AGATCAAC,0.0338 % of ANNNNAAN 8-mers
7,ATTTAAAT,0.832 % of ANNNNAAN 8-mers
8,AAGCGAAG,0.0231 % of ANNNNAAN 8-mers
9,ATCGCAAC,0.0239 % of ANNNNAAN 8-mers
10,ACGCGAAT,0.0371 % of ANNNNAAN 8-mers
11,AATCTAAA,0.0669 % of ANNNNAAN 8-mers
12,ACAGAAAC,0.0231 % of ANNNNAAN 8-mers
13,ATCCCAAT,0.033 % of ANNNNAAN 8-mers
14,AGACTAAC,0.0198 % of ANNNNAAN 8-mers
15,AGCGGAAA,0.033 % of ANNNNAAN 8-mers
16,ATCCCAAG,0.0198 % of ANNNNAAN 8-mers
17,ACATCAAA,0.0239 % of ANNNNAAN 8-mers
18,AGGCGAAA,0.0363 % of ANNNNAAN 8-mers
19,AACGAAAG,0.0264 % of ANNNNAAN 8-mers
